# Laboratory results published in PubChem BioAssay (NCI).
# “And” between values parts separate entries of the source, which are not always exact repeats. Identical values can stand only once. This is part of a sample that, as a whole, favours compounds with a hit. Of some 79,000 tested, about 15% had one in any assay. The source holds several records for some structures; these can differ, active in one and inactive in another. The source made the active and inactive calls. Rule as the data show it: active = growth inhibition above about 70%; inactive = the rest.
# Key:
# [1] = NCI Yeast Anticancer Drug Screen. Data for the rad50 strain (AID 155);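 also: 0% = growth of vehicle-only cultures of the same strain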; conditions: S. cerevisiae rad50 strain growth inhibition, stronger effect = higher value
# Procedure, shortened: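 Readout: growth inhibition relative to vehicle-treated cultures. Compound exposure was carried out in a genetically defined yeast strain deficient in DNA damage repair.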
# [2] = NCI Yeast Anticancer Drug Screen. Data for the mec2-1 strain (AID 157); conditions: S. cerevisiae mec2-1 strain, stronger effect = higher value
# Procedure, shortened: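 mec2-1 yeast strain, carrying an alteration in DNA damage repair or cell cycle control, was exposed to compounds; growth inhibition was measured relative to vehicle-treated controls.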
# [3] = NCI Yeast Anticancer Drug Screen. Data for the sgs1 mgt1 strain (AID 161);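 also: 0% = growth of cultures given vehicle only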; conditions: S. cerevisiae sgs1 mgt1 strain, stronger effect = higher value
# Procedure, shortened: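 This yeast growth screen uses a strain with defined DNA-repair lesions; compound-treated growth is compared with vehicle-treated growth.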
# [4] = NCI Yeast Anticancer Drug Screen. Data for the cln2 rad14 strain (AID 165);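 also: 0% = growth equal to vehicle treated cultures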; conditions: S. cerevisiae cln2 rad14 strain, stronger effect = higher value
# Procedure, shortened: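 Yeast carrying cln2 and rad14 alterations (cell cycle control and DNA damage repair) were exposed to compounds. Growth inhibition was measured against vehicle-treated controls.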
# [5] = NCI Yeast Anticancer Drug Screen. Data for the bub3 strain (AID 167); conditions: S. cerevisiae bub3 mutant strain, stronger effect = higher value
# Procedure, shortened: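 Readout: yeast growth inhibition, expressed relative to vehicle-only wells. The test organism is a mutant strain from a panel with lesions in DNA repair or checkpoint genes.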
# [6] = NCI Yeast Anticancer Drug Screen. Data for the mlh1 rad18 strain (AID 175); conditions: S. cerevisiae mlh1 rad18 strain growth inhibition, stronger effect = higher value
# Procedure, shortened: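 Growth inhibition of the yeast strain was measured after compound exposure and expressed relative to vehicle-treated controls. The strain carries defined defects in DNA damage repair.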
# [7] = at 5.0 µM (retest, dose inferred, filed as 0.5)
# [8] = at 50.0 µM (retest, dose inferred, filed as 5.0)
SMILES,"growth inhibition [1, 7]","growth inhibition [1, 8]",growth inhibition ([1]; at 50.0 µM),"growth inhibition [2, 7]","growth inhibition [2, 8]",growth inhibition ([2]; at 50.0 µM),"growth inhibition [3, 7]","growth inhibition [3, 8]",growth inhibition ([3]; at 50.0 µM),"growth inhibition [4, 7]","growth inhibition [4, 8]",growth inhibition ([4]; at 50.0 µM),"growth inhibition [5, 7]","growth inhibition [5, 8]",growth inhibition ([5]; at 50.0 µM),"growth inhibition [6, 7]","growth inhibition [6, 8]",growth inhibition ([6]; at 50.0 µM)
Cc1cc(C)nc(NS(=O)(=O)c2ccc(Nc3c4ccccc4nc4c(C(=O)NCCCN(CCO)CCO)cccc34)cc2)n1,-20% (inactive),20% (inactive),45% (inactive),-13% (inactive),-14% (inactive),25.8% (inactive),-2% (inactive),-5% (inactive),-4.65% (inactive),70% (active),5% (inactive),74.3% (active),-14% (inactive),3% (inactive),78.2% (active),-7% (inactive),1% (inactive),60.2% (inactive)
S=c1nc[nH]c2[nH]ccc12,-3% (inactive),-4% (inactive),10.1% (inactive),2% (inactive),-3% (inactive),0.6% (inactive),0% (inactive),-2% (inactive),-2.35% (inactive),-2% (inactive),-7% (inactive),48% (inactive),-1% (inactive),-6% (inactive),-5.4% (inactive),-1% (inactive),0% (inactive),2.8% (inactive)
CN(C)Cc1c(O)ccc2ccccc12,2% (inactive),89% (active),-32.9% (inactive) and 45% (inactive),1% (inactive),98% (active),-33% (inactive) and 90.2% (active),2% (inactive),97% (active),-52.2% (inactive) and 43.4% (inactive),-6% (inactive),96% (active),-18.8% (inactive) and 85.1% (active),0% (inactive),97% (active),-32.4% (inactive) and 23.8% (inactive),2% (inactive),99% (active),-32.2% (inactive) and 39.2% (inactive)
O=C1C(=Cc2c[nH]c3ccccc23)C(=O)c2ccccc21,11% (inactive),93% (active),-9.1% (inactive) and 69.2% (inactive),-24% (inactive),96% (active),-6.4% (inactive) and 69.5% (inactive),-1% (inactive),91% (active),0.1% (inactive) and 71.1% (active),6% (inactive),83% (active),2.15% (inactive) and 32.4% (inactive),3% (inactive),95% (active),-15.7% (inactive) and 62.8% (inactive),-1% (inactive),96% (active),-1.65% (inactive) and 78.5% (active)
CN(C)c1ccc(/C=C/c2sc3ccccc3[n+]2C)cc1,-39% (inactive) and 14% (inactive),99% (active) and 98% (active),99.2% (active),-16% (inactive) and 49% (inactive),99% (active),99.2% (active) and 99.4% (active),-2% (inactive) and 16% (inactive),72% (active) and 99% (active),99.5% (active) and 99.4% (active),-2% (inactive) and 13% (inactive),99% (active) and 98% (active),98.8% (active) and 99.3% (active),12% (inactive) and -4% (inactive),99% (active),99.4% (active) and 99.3% (active),7% (inactive) and 22% (inactive),99% (active),99.3% (active) and 99.2% (active)
C/C(=N\O)c1cc(Br)cc([N+](=O)[O-])c1O,1% (inactive),14% (inactive),6.45% (inactive),7% (inactive),35% (inactive),4.15% (inactive),3% (inactive),27% (inactive),4.95% (inactive),13% (inactive),11% (inactive),39% (inactive),4% (inactive),10% (inactive),8.3% (inactive),5% (inactive),25% (inactive),14.8% (inactive)
CCCc1cc(=O)oc2c3c(c4c(c12)OC(C)(C)CC4)O[C@@H](C)[C@H](C)[C@H]3O,8% (inactive),90% (active),-6.95% (inactive) and 80.1% (active),-20% (inactive),95% (active),-18.8% (inactive) and 90% (active),-1% (inactive),93% (active),3.65% (inactive) and 89.6% (active),21% (inactive),94% (active),10.9% (inactive) and 88.7% (active),0% (inactive),92% (active),16.3% (inactive) and 87.8% (active),-6% (inactive),93% (active),8.05% (inactive) and 85.9% (active)
[N-]=[N+]=CC(=O)OCC1NC(=O)C(COC(=O)C=[N+]=[N-])NC1=O (configuration not stated),5% (inactive),-1% (inactive),-10.3% (inactive) and 80.2% (active),2% (inactive),6% (inactive),-20.1% (inactive) and 85.7% (active),-1% (inactive),3% (inactive),12.6% (inactive) and 71.3% (active),-2% (inactive),-7% (inactive),6.1% (inactive) and 76% (active),-1% (inactive),-2% (inactive),3.8% (inactive) and 85.3% (active),2% (inactive),1% (inactive),4.15% (inactive) and 86.6% (active)
CC(=O)Nc1ccc(S(=O)(=O)N(CCO)CCO)cc1,-2% (inactive),-4% (inactive),15.2% (inactive),-12% (inactive),-5% (inactive),98.5% (active),-12% (inactive),-4% (inactive),40.5% (inactive),0% (inactive),1% (inactive),57% (inactive),-7% (inactive),1% (inactive),80.7% (active),-20% (inactive),-9% (inactive),91.2% (active)
CCO/C(=C\C=O)C1CCC2C3CC=C4CC(OC(C)=O)CCC4(C)C3CCC12C (configuration not stated),7% (inactive),45% (inactive),63.4% (inactive),-1% (inactive),75% (active),51.5% (inactive),8% (inactive),86% (active),55.9% (inactive),2% (inactive),53% (inactive),55.1% (inactive),-3% (inactive),74% (active),23.4% (inactive),14% (inactive),94% (active),53.5% (inactive)
C=CCNC(=O)c1ccccc1SC(C)=O,14% (inactive),99% (active),88.9% (active),33% (inactive),99% (active),91.5% (active),20% (inactive),99% (active),89% (active),23% (inactive),96% (active),72% (active),52% (inactive),99% (active),89.2% (active),18% (inactive),99% (active),89.3% (active)
CCCCCCCCC(Sc1n[nH]c(=O)[nH]c1=O)C(=O)OCC (configuration not stated),4% (inactive),35% (inactive),85.5% (active),1% (inactive),70% (active),89.7% (active),4% (inactive),29% (inactive),91.6% (active),1% (inactive),88% (active),84.8% (active),-4% (inactive),88% (active),88.5% (active),3% (inactive),48% (inactive),89.5% (active)
CC1CC=CCC1C(=O)O (configuration not stated),8% (inactive),-1% (inactive),36% (inactive) and 9.75% (inactive),2% (inactive),-2% (inactive),-17.2% (inactive) and 28.9% (inactive),2% (inactive),-3% (inactive),-10.5% (inactive) and -4.9% (inactive),13% (inactive),3% (inactive),-8.4% (inactive) and -41.3% (inactive),6% (inactive),2% (inactive),33.3% (inactive) and -3.9% (inactive),4% (inactive),-5% (inactive),9.65% (inactive) and 10.2% (inactive)
CCOC(=O)Nc1c(C)cc(C)c(Br)c1C,-3% (inactive),-3% (inactive),97.2% (active),-12% (inactive),6% (inactive),98.7% (active),1% (inactive),12% (inactive),94.9% (active),0% (inactive),-20% (inactive),98.9% (active),-5% (inactive),-8% (inactive),98.6% (active),9% (inactive),22% (inactive),99.2% (active)
